Measured values from PubChem BioAssay (Tox21).
Inconclusive results are not listed. Activity calls are given as the source filed them. Unless noted, calls come from the whole dose curve; as a rule, active = well fitted curve in the direction sought with a large enough effect in the repeat runs; inconclusive = weak or mixed curves; inactive = no such curve, though single readings can be large; an effect the other way counts as inactive or inconclusive.

Assays:
[1] = target: Progesterone receptor (Homo sapiens) (UniProt P06401); experiment: qHTS assay to identify small molecule agonists of the progesterone receptor (PR) signaling pathway (AID 1346784; calls by dose curve; note: % is set by controls: 0 for no effect and ±100 for the full control effect; nearly all actives have a fitted effect of over 30% in size)
Sequence of Progesterone receptor (Homo sapiens) (P06401 whole entry, looked up): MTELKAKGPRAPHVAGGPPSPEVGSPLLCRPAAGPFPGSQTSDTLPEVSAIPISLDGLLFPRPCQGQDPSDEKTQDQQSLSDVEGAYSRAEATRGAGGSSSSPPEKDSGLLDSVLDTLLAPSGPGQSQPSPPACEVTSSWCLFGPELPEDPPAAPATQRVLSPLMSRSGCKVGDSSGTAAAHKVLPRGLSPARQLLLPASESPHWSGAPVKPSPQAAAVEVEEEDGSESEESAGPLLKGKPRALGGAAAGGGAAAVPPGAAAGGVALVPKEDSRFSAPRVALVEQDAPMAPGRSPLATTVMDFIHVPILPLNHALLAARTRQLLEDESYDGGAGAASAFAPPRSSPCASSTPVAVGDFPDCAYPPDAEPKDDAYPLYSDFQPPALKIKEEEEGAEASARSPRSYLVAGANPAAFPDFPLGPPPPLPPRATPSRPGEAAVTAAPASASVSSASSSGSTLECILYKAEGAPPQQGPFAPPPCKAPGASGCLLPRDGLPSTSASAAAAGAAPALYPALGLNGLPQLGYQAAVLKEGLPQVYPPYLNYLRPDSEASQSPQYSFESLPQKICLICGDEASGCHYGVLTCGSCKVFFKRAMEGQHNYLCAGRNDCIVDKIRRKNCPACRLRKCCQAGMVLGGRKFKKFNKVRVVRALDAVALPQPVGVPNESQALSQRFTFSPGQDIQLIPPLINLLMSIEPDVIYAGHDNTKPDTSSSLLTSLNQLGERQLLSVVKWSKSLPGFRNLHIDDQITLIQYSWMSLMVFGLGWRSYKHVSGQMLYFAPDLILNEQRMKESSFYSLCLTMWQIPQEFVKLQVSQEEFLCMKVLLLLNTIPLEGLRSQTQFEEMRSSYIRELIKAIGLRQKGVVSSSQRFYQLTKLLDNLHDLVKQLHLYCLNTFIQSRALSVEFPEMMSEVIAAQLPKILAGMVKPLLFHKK
Summary of the method: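 PR-UAS-bla HEK 293T cells carrying a UAS-driven beta-lactamase reporter were seeded in medium with 2% charcoal-stripped FBS, preincubated 6 hr at 37C, then exposed to compounds in DMSO for 16 hr; agonism was read by LiveBLAzer B/G FRET fluorescence.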

[2] = target: Progesterone receptor (Homo sapiens) (UniProt P06401); experiment: qHTS assay to identify small molecule antagonists of the progesterone receptor (PR) signaling pathway (AID 1346795; active = well fitted inhibition curve with a large enough effect in the signal ratio in the repeat runs, not every such curve was filed as active; the % refers to the signal ratio; note: potency is the fitted concentration of half-maximal effect)
Summary of the method: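 PR-UAS-bla HEK293T cells carrying a UAS-driven beta-lactamase reporter were plated in medium with 2% charcoal-stripped FBS and rested 6 hr at 37C. Compounds were added with 1 nM R5020 (final) for 16 hr, then FRET substrate loaded 2 hr at room temperature.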

[3] = qHTS assay to identify small molecule agonists of the progesterone receptor (PR) signaling pathway - cell viability counter screen (AID 1346799; calls by dose curve; note: nearly all actives have a fitted effect of over 45% in size; note: potency is the fitted concentration of half-maximal effect; for activity change, negative = cytotoxicity: % is set by controls: 0 for no effect and ±100 for the full control effect)
Summary of the method: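 PR-UAS-bla HEK293T cells, 3,000 per well in medium with 2% charcoal-stripped FBS, were preincubated 6 hr at 37C, then exposed to compounds for 16 hr; viability was read as CellTiter-Glo luminescence after 30 min at room temperature.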

[4] = qHTS assay to identify small molecule antagonists of the TGF-beta/Smad signaling pathway - cell viability counter screen (AID 1346824); note: % is set by controls: 0 for no effect and ±100 for the full control effect; nearly all actives have a fitted effect of over 50% in size
Summary of the method: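 SBE-bla HEK 293T cells were plated overnight at 37 C, then given compounds in DMSO plus TGF-beta1 (added as 0.25 ng/mL solution) for 5 hr. After the bla read, CellTiter-Glo was added to the same wells and luminescence read after 30 min at room temperature.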

[5] = qHTS assay to identify small molecule agonists of the TGF-beta/Smad signaling pathway - cell viability counter screen (AID 1346829); note: nearly all actives have a fitted effect of over 45% in size; note: potency is the fitted concentration of half-maximal effect
Summary of the method: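 Here the cytotoxicity of library compounds is measured in SBE-bla HEK 293T cells treated for 5 hr, using CellTiter-Glo added to wells already read for the beta-lactamase reporter.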

[6] = target: Thyrotropin-releasing hormone receptor (Homo sapiens) (UniProt P34981); experiment: qHTS assay to identify small molecule antagonists of the thyrotropin-releasing hormone receptor (TRHR) signaling pathway (AID 1346877; active = well fitted inhibition curve with a large enough effect in the repeat runs, not every such curve was filed as active; note: series mostly up to about 51 µM; % is set by controls: 0 for no effect and ±100 for the full control effect)
Sequence of Thyrotropin-releasing hormone receptor (Homo sapiens) (P34981 whole entry, looked up): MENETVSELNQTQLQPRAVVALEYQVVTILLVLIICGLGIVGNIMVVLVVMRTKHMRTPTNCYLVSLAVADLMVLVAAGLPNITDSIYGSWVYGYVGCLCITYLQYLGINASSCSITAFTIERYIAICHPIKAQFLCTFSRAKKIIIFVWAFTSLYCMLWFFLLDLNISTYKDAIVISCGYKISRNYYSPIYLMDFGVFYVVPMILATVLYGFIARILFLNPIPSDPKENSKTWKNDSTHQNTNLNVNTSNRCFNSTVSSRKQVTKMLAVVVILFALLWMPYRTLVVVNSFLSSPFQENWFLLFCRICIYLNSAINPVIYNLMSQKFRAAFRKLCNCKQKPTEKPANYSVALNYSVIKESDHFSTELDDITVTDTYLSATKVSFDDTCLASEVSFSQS
Summary of the method: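 Cells (TRHR-HEK293) are plated and kept 18 h at 37 °C/5% CO2. A calcium-sensitive dye is added for 2 h, compound follows for 5 min at room temperature, and TRH is then given at 1 nM final.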

[7] = target: Thyrotropin-releasing hormone receptor (Homo sapiens) (UniProt P34981); experiment: qHTS assay to identify small molecule agonists of the thyrotropin-releasing hormone receptor (TRHR) signaling pathway (AID 1346891; calls by dose curve; note: series mostly up to about 58 µM; % is set by controls: 0 for no effect and ±100 for the full control effect)
Summary of the method: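 TRHR-expressing HEK293 cells were plated 18 h at 37 °C/5% CO2, loaded with calcium dye 2 h at 37 °C, then given compound in DMSO; fluorescence was read kinetically for 3 min at 1 s intervals.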

[8] = Caspase-3/7 induction in HepG2 cells by small molecules, qHTS assay (AID 1346978); note: nearly all actives have a fitted effect of over 15% in size; note: potency is the fitted concentration of half-maximal effect
Summary of the method: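 Wild-type HepG2 cells (2,000/well) were settled 5 h at 37 C, 5% CO2, then exposed to compounds in DMSO for 17 h. Caspase-3/7 activity was read by luminescence 30 min after adding Caspase-Glo 3/7 reagent at room temperature.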

[9] = Caspase-3/7 induction in CHO-K1 cells by small molecules, qHTS cell viability counter screen (AID 1346979); note: nearly all actives have a fitted effect of over 35% in size; note: potency is the fitted concentration of half-maximal effect
Summary of the method: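 Wild-type CHO-K1 cells were seeded at 1,500 per well, rested 5hr at 37 C, then exposed to compounds in DMSO. After 16hr, CellTiter-Fluor reagent was added and fluorescence read 1hr later as the viability measure.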

[10] = Caspase-3/7 induction in CHO-K1 cells by small molecules, qHTS assay (AID 1346980); note: nearly all actives have a fitted effect of over 15% in size; note: potency is the fitted concentration of half-maximal effect
Summary of the method: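 Wild-type cells were seeded at 1,500 per well and settled 5 hr at 37 C, 5% CO2, then exposed to DMSO-dissolved compounds for 17 hr. Caspase-Glo 3/7 reagent was added, and luminescence was read after 30min at room temperature.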

[11] = Caspase-3/7 induction in HepG2 cells by small molecules, qHTS cell viability counter screen (AID 1346981); note: nearly all actives have a fitted effect of over 30% in size; note: potency is the fitted concentration of half-maximal effect
Summary of the method: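 Steps: seed 2,000 HepG2 cells per well; incubate 5 hr at 37 C; pin-add compounds in DMSO; incubate 16 hr; add CellTiter-Fluor; after 1 hr at 37 C and 5% CO2, read fluorescence.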

[12] = target: Nuclear receptor subfamily 1 group I member 2 (Homo sapiens) (UniProt O75469); experiment: Human pregnane X receptor (PXR) small molecule agonists, qHTS assay (AID 1346982); note: nearly all actives have a fitted effect of over 35% in size; note: potency is the fitted concentration of half-maximal effect
Sequence of Nuclear receptor subfamily 1 group I member 2 (Homo sapiens) (O75469 whole entry, looked up): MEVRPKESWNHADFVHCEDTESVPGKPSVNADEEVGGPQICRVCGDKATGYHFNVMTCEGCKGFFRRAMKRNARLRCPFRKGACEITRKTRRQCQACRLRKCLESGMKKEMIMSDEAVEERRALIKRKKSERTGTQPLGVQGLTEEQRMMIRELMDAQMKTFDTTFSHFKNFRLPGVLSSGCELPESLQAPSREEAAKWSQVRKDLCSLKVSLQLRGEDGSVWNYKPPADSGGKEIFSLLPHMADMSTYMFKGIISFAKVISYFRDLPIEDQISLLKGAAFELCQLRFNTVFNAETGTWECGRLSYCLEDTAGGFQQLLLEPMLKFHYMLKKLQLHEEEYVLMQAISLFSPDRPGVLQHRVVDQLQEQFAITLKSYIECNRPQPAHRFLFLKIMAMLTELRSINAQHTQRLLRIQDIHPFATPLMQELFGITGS
Summary of the method: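 Agonist mode qHTS: PXR-Luc HepG2 cells plated 5 hr before DMSO-dissolved compounds were pinned in, cultured 24 hr at 37 C, 5% CO2; ONE-Glo luminescence readout.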

[13] = target: Cytochrome P450 2D6 (Homo sapiens) (UniProt P10635); experiment: Cytochrome P450 Family 2 Subfamily D Member 6 (CYP2D6) small molecule antagonists: luciferase reporter qHTS assay (AID 1671196); note: nearly all actives have a fitted effect of over 50% in size; note: potency is the fitted concentration of half-maximal effect
Sequence of Cytochrome P450 2D6 (Homo sapiens) (P10635 whole entry, looked up): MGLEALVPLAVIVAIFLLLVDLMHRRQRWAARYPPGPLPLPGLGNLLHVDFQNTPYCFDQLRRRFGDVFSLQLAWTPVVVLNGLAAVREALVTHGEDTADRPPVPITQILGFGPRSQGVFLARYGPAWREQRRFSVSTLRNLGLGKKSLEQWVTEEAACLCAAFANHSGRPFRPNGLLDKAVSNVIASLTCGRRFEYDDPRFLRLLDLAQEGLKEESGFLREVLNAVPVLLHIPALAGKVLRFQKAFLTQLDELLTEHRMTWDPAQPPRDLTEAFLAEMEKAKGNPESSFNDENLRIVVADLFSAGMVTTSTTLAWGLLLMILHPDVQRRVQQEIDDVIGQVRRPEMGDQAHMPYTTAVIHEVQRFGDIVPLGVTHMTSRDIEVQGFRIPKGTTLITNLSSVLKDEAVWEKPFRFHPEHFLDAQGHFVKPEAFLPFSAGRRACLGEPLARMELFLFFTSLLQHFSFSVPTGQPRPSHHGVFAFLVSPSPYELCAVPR
Summary of the method: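 P450-Glo format: CYP2D6 converts a proluciferin substrate to luciferin in an NADPH-driven reaction lasting 1 h at room temperature. Light output, proportional to CYP2D6 activity, reflects interference by test chemicals.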

[14] = target: Cytochrome P450 2C19 (Homo sapiens) (UniProt P33261); experiment: Cytochrome P450 Family 2 Subfamily C Member 19 (CYP2C19) small molecule antagonists: luciferase reporter qHTS assay (AID 1671197); note: nearly all actives have a fitted effect of over 65% in size; note: potency is the fitted concentration of half-maximal effect
Sequence of Cytochrome P450 2C19 (Homo sapiens) (P33261 whole entry, looked up): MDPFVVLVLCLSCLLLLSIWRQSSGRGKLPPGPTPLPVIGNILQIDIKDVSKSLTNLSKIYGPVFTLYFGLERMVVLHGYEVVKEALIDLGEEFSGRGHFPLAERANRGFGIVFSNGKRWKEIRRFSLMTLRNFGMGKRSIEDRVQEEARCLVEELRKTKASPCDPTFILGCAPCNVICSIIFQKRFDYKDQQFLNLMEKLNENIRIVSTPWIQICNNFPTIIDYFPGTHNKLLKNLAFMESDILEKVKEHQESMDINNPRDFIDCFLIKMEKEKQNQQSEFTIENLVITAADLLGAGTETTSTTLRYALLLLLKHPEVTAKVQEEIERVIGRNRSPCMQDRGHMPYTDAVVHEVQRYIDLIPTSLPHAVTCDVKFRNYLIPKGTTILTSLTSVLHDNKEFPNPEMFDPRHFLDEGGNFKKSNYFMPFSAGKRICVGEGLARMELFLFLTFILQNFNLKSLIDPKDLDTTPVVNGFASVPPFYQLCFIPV
Summary of the method: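 Light output is proportional to CYP2C19 activity: proluciferin substrate is converted to luciferin, then detected by a luciferin detection reagent that also stops the 1 h, 37C NADPH-driven reaction. Ketoconazole serves as positive control.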

[15] = qHTS assay to identify small molecule agonists of the TGF-beta/Smad signaling pathway (AID 1346859; active = well fitted activation curve with a large enough effect in the signal ratio in the repeat runs, not every such curve was filed as active; the % refers to the signal ratio; note: series mostly up to about 77 µM; % is set by controls: 0 for no effect and ±100 for the full control effect)
Summary of the method: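 HEK 293T cells stably carrying a beta-lactamase reporter driven by the Smad binding element were seeded overnight, exposed to DMSO-dissolved compounds for 5 hr at 37 C, 5% CO2, then loaded with FRET substrate for 2 hr at room temperature.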

[16] = Human pregnane X receptor (PXR) small molecule agonists, qHTS cell viability counter screen (AID 1346977); note: nearly all actives have a fitted effect of over 50% in size; note: potency is the fitted concentration of half-maximal effect
Summary of the method: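 PXR-Luc HepG2 cells in medium with 5% charcoal-stripped FBS were pre-incubated 5hr, then exposed to compounds for 24hr at 37C. Viability was read in the same wells by CellTiter-Fluor fluorescence, reagent added after 23hr with a 1hr incubation.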

[17] = qHTS assay to identify small molecule antagonists of the progesterone receptor (PR) signaling pathway - cell viability counter screen (AID 1346798); note: potency is the fitted concentration of half-maximal effect; nearly all actives have a fitted effect of over 50% in size
Summary of the method: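 PR-UAS-bla HEK293T cells in medium with 2% charcoal-stripped FBS were treated with compounds plus R5020 for 16 hr at 37C. Cell viability was then read by CellTiter-Glo luminescence after 30 min at room temperature in the same wells.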

[18] = target: Nuclear receptor subfamily 1 group I member 2 (Rattus norvegicus) (UniProt Q9R1A7); experiment: Rat pregnane X receptor (rPXR) activation by small molecules, qHTS assay (AID 1346983); details: rPXR luciferase reporter cells, One-Glo luminescence, 24 h; max activation: active compounds read high; note: % is set by controls: 0 for no effect and ±100 for the full control effect; nearly all actives have a fitted effect of over 20% in size
Sequence of Nuclear receptor subfamily 1 group I member 2 (Rattus norvegicus) (Q9R1A7 whole entry, looked up): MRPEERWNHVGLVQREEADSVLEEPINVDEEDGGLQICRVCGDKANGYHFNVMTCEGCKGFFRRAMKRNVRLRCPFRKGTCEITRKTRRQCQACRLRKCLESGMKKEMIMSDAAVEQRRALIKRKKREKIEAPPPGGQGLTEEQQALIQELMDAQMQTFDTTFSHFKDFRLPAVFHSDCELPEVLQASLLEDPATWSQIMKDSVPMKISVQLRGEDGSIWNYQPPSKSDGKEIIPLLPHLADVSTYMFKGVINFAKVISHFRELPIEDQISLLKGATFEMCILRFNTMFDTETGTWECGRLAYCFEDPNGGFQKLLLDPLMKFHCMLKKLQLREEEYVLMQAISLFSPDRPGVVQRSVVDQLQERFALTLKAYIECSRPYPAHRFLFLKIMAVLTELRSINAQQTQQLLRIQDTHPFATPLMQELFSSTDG
Summary of the method: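 Cell-based rPXR luciferase reporter assay, 2,000 cells per well, rested 5hr at 37 C before compound addition in DMSO, then 24 hr at 37 C. One-Glo reagent was added and luminescence read after 30 min at room temperature.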

[19] = target: Nuclear receptor subfamily 1 group I member 2 (Homo sapiens) (UniProt O75469); experiment: CYP3A4 induction through human pregnane X receptor (PXR) by small molecules, qHTS assay (AID 1346984); note: % is set by controls: 0 for no effect and ±100 for the full control effect; nearly all actives have a fitted effect of over 40% in size
Summary of the method: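 Steps: seed DPX-2 cells, 5 hr at 37C; pin-transfer compounds; 24 hr at 37C; add Luciferin-IPA (3uM final), 3 hr at 37C; add One-Glo, 30 min RT; read luminescence.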

[20] = target: Nuclear receptor subfamily 1 group I member 2 (Homo sapiens) (UniProt O75469); experiment: Human pregnane X receptor (PXR) activation by small molecules, qHTS assay (AID 1346985); note: % is set by controls: 0 for no effect and ±100 for the full control effect; nearly all actives have a fitted effect of over 40% in size
Summary of the method: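 DPX-2 cells (HepG2 co-transfected with a PXR response element and a CYP3A4-promoter luciferase construct) were seeded at 2,000 per well, rested 5 hr at 37C, then exposed to DMSO-dissolved compounds for 24 hr. Activation was read as luciferase luminescence.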

CCN(Cc1cccnc1)C(=O)c1cccc(Cl)c1[C@]1(C)C(=O)N(Cc2ccc(OC)cc2OC)c2ccc(Cl)cc21
inactive: Potency [1] | Potency [3] | Potency [4] | Potency [5] | Potency [6] | Potency [7] | Potency [8] | Potency [10]
active: Potency [2] 16.1 µM | Potency [9] 20.3 µM | Potency [11] 45.4 µM | Potency [12] 20.3 µM | Potency [13] 18.7 µM | Potency [14] 1.32 µM

CC(NN)c1ccccc1 (configuration not stated)
inactive: activation [1] -0.517% [at 19 µM] | activity change, negative = inhibition [2] -2.01% [at 18.9 µM] | activity change, negative = cytotoxicity [3] -7.08% [at 19 µM] | viability change, negative = cytotoxic [4] 2.36% [at 15.8 µM] | activity change, negative = cytotoxicity [5] -16.9% [at 15.8 µM] | activation [15] 1.03% [at 15.8 µM] | activity change, negative = cytotoxicity [16] 0.166% [at 19 µM] | caspase activation [8] -0.345% [at 19 µM] | activity change, negative = cytotoxicity [9] 6.27% [at 19 µM] | caspase-3/7 activation [10] 2.13% [at 19 µM] | activity change, negative = cytotoxicity [11] 2.61% [at 19 µM] | activation [12] 7.91% [at 19 µM]
active: Potency [13] 15.1 µM

CCCCN1CCCC[C@H]1C(=O)Nc1c(C)cccc1C
active: Potency [13] 0.617 µM
inactive: Potency [1] | Potency [2] | Potency [4] | Potency [5] | Potency [15] | Potency [6] | Potency [7] | Potency [16] | Potency [8] | Potency [9] | Potency [10] | Potency [11] | Potency [14]

CN(C)CCCOC1(Cc2ccccc2)CCCCCC1
inactive: Potency [1] | Potency [2] | Potency [4] | Potency [5] | Potency [15] | Potency [6] | Potency [7] | Potency [8] | Potency [9] | Potency [10] | Potency [11]
active: Potency [13] 1.55 µM

Clc1ccc(C(Cn2ccnc2)OCc2ccc(Sc3ccccc3)cc2)c(Cl)c1 (configuration not stated)
inactive: Potency [1] | Potency [4] | Potency [5] | Potency [15] | Potency [6] | Potency [7] | Potency [16] | Potency [8] | Potency [10] | Potency [11]
active: Potency [2] 29.8 µM | Potency [12] 26.6 µM | Potency [13] 0.389 µM | Potency [14] 2.75 µM

COc1cc(-c2nc(NC(=O)c3cc4cc(C)cc(C)c4n3CC(=O)O)sc2CCC2CCCCC2)c(OC)cc1Cl
inactive: Potency [1] | Potency [13]
active: Potency [2] 12.5 µM | Potency [3] 11.2 µM | Potency [5] 28.3 µM | Potency [16] 31.5 µM | Potency [9] 19.9 µM | Potency [10] 56 µM | Potency [12] 28.1 µM

O=CC=C(c1ccccc1)c1ccccc1
inactive: Potency [1] | Potency [4] | Potency [5] | Potency [15] | Potency [6] | Potency [7] | Potency [8]
active: Potency [2] 27.5 µM | Potency [9] 54.9 µM | Potency [12] 69.1 µM | Potency [14] 18 µM

CC(C)(C)NC(=O)[C@@H]1C[C@@H]2CCCC[C@@H]2CN1C[C@@H](O)[C@H](Cc1ccccc1)NC(=O)[C@H](CC(N)=O)NC(=O)c1ccc2ccccc2n1
active: Potency [2] 49.2 µM | Potency [17] 55.2 µM | Potency [16] 19.6 µM | Potency [8] 69.5 µM | Potency [10] 61.9 µM | Potency [11] 27.7 µM | Potency [12] 24.7 µM
inactive: Potency [1] | max activation [18] 7.59% | Potency [19]

CCCCCCCCOc1ccccc1C(=O)Nc1ccc(C(=O)OCC[N+](C)(CC)CC)cc1
active: Potency [13] 38.9 µM | Potency [14] 3.89 µM
inactive: Potency [1] | Potency [2] | Potency [4] | Potency [5] | Potency [15] | Potency [6] | Potency [7] | Potency [16] | Potency [10] | Potency [12] | max activation [18] 0.409% | Potency [19] | Potency [20]
